Values joined by “and” are separate entries in the source; they are usually repeats but may differ in a detail not shown here. Equal entries are not always repeated. About 79,000 compounds went through this panel and 15% of them were active in at least one assay; those are over-represented in the sample as a whole. Values without a mark were called inactive. Active and inactive are the calls of the source. Cut-off read from the data, not from the text of the source: active = growth inhibition above about 70%; inactive = the rest.
Columns and labels:
[1] = NCI Yeast Anticancer Drug Screen. Data for the rad50 strain (AID 155);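 note: 0% = growth of vehicle-only cultures of the same strain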; details: S. cerevisiae rad50 strain growth inhibition; at 50.0 µM; hits give high values
Method in brief: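 Readout: growth inhibition relative to vehicle-treated cultures. Compound exposure was carried out in a genetically defined yeast strain deficient in DNA damage repair.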

[2] = NCI Yeast Anticancer Drug Screen. Data for the mec2-1 strain (AID 157); details: S. cerevisiae mec2-1 strain, at 50.0 µM, hits give high values
Method in brief: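 Mutant yeast (mec2-1) grown with compound; growth inhibition relative to vehicle control reported.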

[3] = NCI Yeast Anticancer Drug Screen. Data for the sgs1 mgt1 strain (AID 161);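 note: 0% = growth of cultures given vehicle only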; details: S. cerevisiae sgs1 mgt1 strain, at 50.0 µM, hits give high values
Method in brief: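 Percent growth inhibition was derived by comparing compound-exposed mutant yeast with vehicle-exposed cultures. The strain carries alterations in DNA damage repair.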

[4] = NCI Yeast Anticancer Drug Screen. Data for the cln2 rad14 strain (AID 165);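 note: 0% = growth equal to vehicle treated cultures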; details: S. cerevisiae cln2 rad14 strain, at 50.0 µM, hits give high values
Method in brief: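 Readout is yeast growth inhibition versus vehicle-treated controls, using a strain with cln2 and rad14 alterations exposed to compound.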

[5] = NCI Yeast Anticancer Drug Screen. Data for the bub3 strain (AID 167); details: S. cerevisiae bub3 mutant strain, at 50.0 µM, hits give high values
Method in brief: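 Readout: yeast growth inhibition, expressed relative to vehicle-only wells. The test organism is a mutant strain from a panel with lesions in DNA repair or checkpoint genes.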

[6] = NCI Yeast Anticancer Drug Screen. Data for the mlh1 rad18 strain (AID 175); details: S. cerevisiae mlh1 rad18 strain growth inhibition; at 50.0 µM; hits give high values
Method in brief: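 Genetically defined yeast (DNA repair-deficient) exposed to compounds; growth inhibition determined relative to vehicle.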

| Structure (SMILES) | growth inhibition [1] | growth inhibition [2] | growth inhibition [3] | growth inhibition [4] | growth inhibition [5] | growth inhibition [6] |
| --- | --- | --- | --- | --- | --- | --- |
| N#CCCCCl | 27.1% | 15.8% | 14.9% | 26.1% | 29.8% | 30.5% |
| COC(=O)C1=NNC2(c3ccccc3Sc3ccccc32)C1C(=O)OC (centres undefined) | -8.95% | -8.25% | -12.5% | 25.5% | -18.9% | -11.8% |
| O=C([O-])Cc1ccccc1.O=[N+]([O-])O.[Co+3].[NH2-].[NH2-].[NH2-].[NH2-].[NH2-] | 13.1% | 12.5% | 21.3% | 11.9% | 14.8% | -5.9% |
| CC12CCC3C(CCC4(O)C=CCCC34C=O)C1(O)CC(O)C2c1ccc(=O)oc1 (centres undefined) | -28.1% | -46.9% | -12.7% | -15.8% | -53.9% | -16.2% |
| Cc1ccc2ccccc2c1 | 3.9% | -14.5% | -6.05% | -3.05% | 2.4% | -7.35% |
| CC(Br)([N+](=O)[O-])[N+](=O)[O-] | 14.6% | 25.8% | 13.9% | 39.6% | 5.4% | 2.8% |
| CC(=O)OC1CC2(O)C(CCC3(C)C(c4ccc(=O)oc4)CCC32O)C2(C)C1=CC(O)C1OC12 (centres undefined) | 3.95% | 6.85% | -12.4% | -1.7% | -2% | -13.9% |
| Cc1cc(NC2=NCCO2)c2c(c1C)CCCC2 | -10.1% | -23.1% | -6.9% | 22.3% | -7.85% | -5.35% |
| O=C(O)CC(=O)O.[Ti].[c-]1[c-][c-][cH-][c-]1.[c-]1[c-][c-][cH-][c-]1 | -12.4% | -5.75% | -6.8% | -51.6% | 0.2% | -0.95% |
| CCC(C(=O)NC1CN2CCC1CC2)c1ccccc1 (centres undefined) | -6.25% | -23.3% | -27.4% | -3.15% | -2.6% | -13.2% |
| O=Cc1cn(CCCCCCCCCCCCn2cc(C=O)c3ccccc32)c2ccccc12 | -2.75% | -10.8% | 0.25% | -5.55% | 7.35% | -12.8% |
| COc1ccc([C@H]2N[C@@H]2c2ccccn2)cc1 | 3.25% | -1.5% | -7.2% | 17.1% | 4.8% | 20.9% |
| Cc1cccc(C)c1[S][Pb][S]c1c(C)cccc1C | -0.6% | -3.75% | -7.9% | -0.75% | -2.05% | -17.4% |
| O=C(COc1ccc(Cl)c(Cl)c1)Nc1cccc(S(=O)(=O)F)c1 | 29.4% | 10.4% | -2.45% | -10.8% | 13.1% | 19.4% |
| C1CN1[PH+](N1CC1)N1CC1.[C-]#[O+].[C-]#[O+].[C-]#[O+].[C-]#[O+].[C-]#[O+].[Cr] | -5.55% | -4.65% | -0.75% | -11.8% | 2.4% | -17.3% |
| COc1cc[c]([Pb]([c]2ccc(Cl)cc2)([c]2ccc(Cl)cc2)[c]2ccc(OC)cc2)cc1 | -13.4% | -8.95% | -1.1% | -25.7% | -4.25% | 16.2% |
| [Co+2].[Co+2].[O-]CCCN=Cc1ccccc1[O-].[O-]CCCN=Cc1ccccc1[O-] | 53.5% | 46% | 60.8% | -5.1% | 30.6% | 58.1% |
| COc1cc(=O)oc(/C=C/C=C/C=C/C(C)=C\C2(C)OC(C)C(C)(O)C2O)c1C (centres undefined) | 6.3% | -8.35% | 3.35% | -9.4% | -20.4% | -0.95% |
| CCOc1ccc([N+](=O)[O-])cc1CNCCBr | 3.3% | -1.3% | -0.45% | -22.1% | -3.1% | 12.2% |
| CCN(CC)C(=O)N1CN(c2ccccc2)C2(CCN(CCCC3(c4ccc(F)cc4)OCCO3)CC2)C1=O | 24.7% | 24.1% | 48% | 19.7% | 23.8% | 49.9% |

| Structure (SMILES) | growth inhibition [1] | growth inhibition [2] | growth inhibition [3] | growth inhibition [4] | growth inhibition [5] | growth inhibition [6] |
| --- | --- | --- | --- | --- | --- | --- |
| Cc1ccc(O)c(Cl)c1 | -1% | 5.4% | -19.4% | -11.7% | 0.15% | 38% |
| COC(=O)C(N)Cc1ccc(OC)c(N(CCCl)CCCl)c1 (centres undefined) | 17% | -0.6% | -11.2% | 2.8% | 3% | 6.55% |
| Cc1cc(Cc2cc(C)c(NC(=O)C(=O)C3C(=O)NC(=S)NC3=O)c(C(C)C)c2)cc(C(C)C)c1NC(=O)C(=O)C1C(=O)NC(=S)NC1=O | -20.6% | -8% | -18.9% | 21.6% | 8.55% | -11.7% |
| COC(=O)/C=C/[C@@H]1[C@H](C)N1S(=O)(=O)c1ccc(C)cc1 (some centres undefined) | -9.7% | -11.3% | 11.7% | 6.95% | 13.9% | -23.5% |
| c1ccc(C[n+]2ccc(-c3ccccc3)cc2)cc1 | -5.75% | 5.5% | -0.35% | -7.25% | -7.15% | -19.5% |
| NC(=O)c1ccc([As](O)O)cc1N | -0.05% | -4.9% | -12.5% | -4.75% | -11.5% | -9.1% |
| OCC(O)C(O)CO (centres undefined) | 6.7% and 6.95% | -0.55% and 8.95% | 3.55% and 0.4% | -61.8% and 20.8% | 12.1% and 24.6% | -1.05% and 0.1% |
| NS(=O)(=O)c1ccc([As]=O)cc1 (centres undefined) | -17.4% | -8.25% | -3.95% | -6.9% | -48.1% | -37.8% |
| CCOC(=O)C(Br)C(C)Br (centres undefined) | -13.4% | -39.5% | -23.1% | 7.1% | -9.65% | -22.5% |
| C[C@]12CC[C@H]3[C@@H](CCC4=CC(=O)CC[C@@]43C)[C@@H]1CC[C@@H]2OC(=O)c1cccc2c(=O)c3ccccc3[nH]c12 | 30.6% | 73% (active) | 82.1% (active) | 34.2% | 71.2% (active) | 4.1% |
| CNP1(NC)=NP(N(C)C)(N(C)C)=NP(N(C)C)(N(C)C)=N1 | -15.9% | 0.45% | -3% | -19.4% | 11.6% | 13.2% |
| CN(C)c1ccc(N=Nc2cccc(C(=O)[O-])c2)cc1.CN(C)c1ccc(N=Nc2cccc(C(=O)[O-])c2)cc1.NC1CCCCC1N.[Pt+4] | -13.4% | -4.05% | -18.4% | 1.2% | -28.1% | 36.5% |
| CC(CN1CCCCCC1)C(C#N)(c1ccccc1)c1ccccc1 (centres undefined) | 7.4% | 13.2% | 25.4% | 49.5% | 46% | 10.3% |
| CCN1CCC(O)(c2ccccc2)C(C(=O)c2ccccc2)C1 (centres undefined) | 5.15% | -17.1% | 5.3% | 20.7% | -10.9% | 16.4% |
| CC(C)CCCC(C)C1CCC2C3CC=C4CC(OC(=O)CN5CC5)CCC4(C)C3CCC12C (centres undefined) | -0.3% | -2.65% | -4.85% | -6.85% | 18.8% | 3.2% |
| CSCC(NP1(=O)SC(NN=C2CCCCC2)=NC1(C)C)C(=O)O (centres undefined) | 12.2% | 3.95% | 2% | -5.5% | -0.15% | 18.6% |
| CC(C)CC(=O)[O-].N.N.N.N.N.[Co+3].[O-][Cl+3]([O-])([O-])[O-] | -4.85% | 23.4% | -19.6% | 21.8% | -10.1% | -19.1% |
| O=C(NCP(=O)(O)O)c1cccnc1 | -10.7% and -6.8% | -29.5% and -10.8% | -4.9% and 6.8% | -37.6% and -25.1% | -32.8% and -6.75% | 2.85% and -10.2% |
| O=c1cc[cH-]o1.[C-]#[O+].[C-]#[O+].[C-]#[O+].[C-]#[O+].[C-]#[O+].[C-]#[O+].[CH-]=O.[Co+2].[Co] | -14.5% and -3.2% | -4.15% and 4.75% | 0.5% and -6.75% | -10.5% and 6.25% | -8.4% and 21.8% | 9.6% and 4.05% |

Source: PubChem BioAssay (NCI)
